This note sets out measurements from PubChem BioAssay (NCATS).

Each structure is given as a SMILES string. Values without a mark were called inactive. The call rests on the fitted dose curve; in most records, active means well fitted curve in the direction sought with a large enough effect; inconclusive means small, poorly fitted or top-dose-only effect, or effect the other way, or another doubt; inactive means no such curve, though single readings can be large or run the other way.

The assay in a line: qHTS for Inhibitors of Cell Surface uPA Generation: Validation Assay (AID 493164).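 Further: RAW 264.7 macrophage cells exposed to compound for 18 h; 0% is about no effect.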 Particulars: mouse cells, plasminogen activation; series mostly up to 38.3 µM; activity change: at the top concentration. From the text: NIH Chemical Genomics Center [NCGC]
NIH Molecular Libraries Probe Centers Network [MLPCN]
Assay Submitter (PI): Thomas Bugge
The overall objective of this project is to perform a quantitative high throughput screen (qHTS) to identify novel compounds that inhibit the generation of cell surface urokinase activity. The urokinase plasminogen activator (uPA) is one of the two primary endogenous systems that mediate plasminogen activation into plasmin. Members of this system, including uPA and its receptor (uPAR), are overexpressed in several malignant tumors. This system plays a major role in adhesion, migration, invasion and metastasis of cancer cells. Small molecule inhibitors of the uPA system will serve as probes to understand the molecular mechanisms of the uPA cascade and better understanding the microenvironmental circumstances that facilitate the activation of plasminogen by uPA, and finally may provide novel candidate agents for anticancer drug therapy.
[…] […] Upon inhibition of the uPA activation cascade, the subsequent cell surface uPA activity-dependent translocation of LF into the cytoplasm is inhibited. ATP-Lite is used to measure intracellular ATP concentrations, which remain increased if LF entry into the cytoplasm is inhibited. This validation assay was performed using a small set of validation compounds.
uPA assay protocol summary:
RAW 264.7 cells were maintained in DMEM medium (Invitrogen, Carlsbad, CA) at 37C under a humidified atmosphere containing 5% CO2 and 95% air. The medium contained 10% FBS, 1 mM sodium pyruvate and 50 U/ml penicillin/streptamycin (Invitrogen, Carlsbad, CA). All compounds were screened as 7-point titration from 2.45 nM to 38.3 uM final concentration. The assay was performed in 1536-well format plate as follows:
1.Dispensing RAW 264.7 cells into 1536-well, white walled tissue culture plates at a density of 4000 cells/well (4 uL).
2.Incubation at 37 C in a 5% CO2 incubator overnight.
3.Serially diluting compounds (1:5 serial dilution; 0.0024 uM to […] final concentration) in 23 nl DMSO.
5.Incubating the compound and reagent-treated plates for 18 hours at 37 C in a 5% CO2 incubator.
6.Adding ATP-Lite (3 ul).
7.Reading plates by ViewLux with an exposure length of 5 seconds.
In general terms: In qHTS, concentration-response curves come from the screen itself.
`Cc1ccc(S(=O)(=O)/C=C/C#N)cc1`: the “activity change” value is 1.2%.

For `N=c1ccn2c(n1)O[C@H]1[C@H](O)[C@@H](CO)O[C@H]12`, the “activity change” value was 3.5%.

As to `Clc1ccc(N2CCN(Cc3cc4ccccn4n3)CC2)cc1`, the “activity change” value was 0.332%.

For the molecule `S=C(S)OC1CC2CC1C1CCCC21` (stereo not given), the “activity change” value is 1.07%.

Turning to `CN(C)CCCO[C@@H]1[C@H]2OC(C)(C)O[C@H]2O[C@@H]1[C@H](O)CO`, the “activity change” value is -1.01%.

Consider `CCCCC/C=C\CC(O)/C=C/c1cccc(CC(O)CCCCO)n1` (stereo not given), for which the “activity change” value was -0.0253%.

On to `NCCSSCCN`, for which the “activity change” value is -1.76%.

Turning to `O=C1NC(=O)/C(=C/c2ccc3nccnc3c2)S1`, the “activity change” value is 1.28%.

For the molecule `CC1OC1P(=O)(O)O` (stereo not given), the “activity change” value was -0.149%.

On to `O=C(O)CC1CC(c2ccccc2)=NO1` (stereo not given), for which the “activity change” value was -1.39%.

Take `CO/N=C(\C(=O)N[C@@H]1C(=O)N2C(C(=O)O)=C(COC(C)=O)CS[C@H]12)c1csc(N)n1`: the “activity change” value was -0.557%.

In the case of `O=C(c1cc(O)c(O)c([N+](=O)[O-])c1)c1ccccc1F`, the “activity change” value was 0.433%.

As to `NS(=O)(=O)C#Cc1ccccc1`, the “activity change” value was 1.13%.

For the molecule `CC12C(=O)OC(=O)C1(C)C1CCC2O1` (stereo not given), the “activity change” value was -5.15%.

For the molecule `N=C(N)SCCc1ccc(CCSC(=N)N)cc1`, the “activity change” value is 0.64%.

Turning to `O=C(c1ccc(OCCCc2cnc[nH]2)cc1)C1CC1`, the “activity change” value was 0.893%.

Take `O=c1[nH]c2cc([N+](=O)[O-])c([N+](=O)[O-])cc2[nH]c1=O`: the “activity change” value is -0.0264%.

With `Nc1nc(SCc2ccc([N+](=O)[O-])cc2)c2ncn([C@@H]3O[C@H](CO)[C@@H](O)[C@H]3O)c2n1`, the “activity change” value was -0.716%.

In the case of `Nc1ncnc2c1ncn2[C@@H]1O[C@H](COP(=O)(O)CP(=O)(O)OP(=O)(O)O)[C@@H](O)[C@H]1O`, the “activity change” value was 1.98%.

Turning to `NC(N)=NC(=O)c1nc(Cl)c(N2CCCCCC2)nc1N`, the “activity change” value is 1.15%.

For the molecule `NC(CCCP(=O)(O)O)C(=O)O` (stereo not given), the “activity change” value was -0.682%.

Take `COc1ccccc1CNCCCCCCNCCCCCCCCNCCCCCCNCc1ccccc1OC`: the “activity change” value is 0.401%.

As for `NCCCCCCCCCCN`, the “activity change” value is -0.346%.

For `Nc1nc(Cl)nc2c1ncn2[C@@H]1O[C@H](COP(=O)(O)OP(=O)(O)OP(=O)(O)O)[C@@H](O)[C@H]1O`, the “activity change” value is 2.45%.

For `COc1cccc(OC)c1OCCNCC1COc2ccccc2O1` (stereo not given), the “activity change” value was 0.0321%.

Turning to `C=CC(=O)c1ccc(CCCCCC)cc1`, the “activity change” value was 1.14%.

Consider `CCNC(=O)[C@H]1O[C@@H](n2cnc3c(N)nc(NCCc4ccc(CCC(=O)O)cc4)nc32)[C@H](O)[C@@H]1O`, for which the “activity change” value was -0.618%.

`CCCCCCCCCCCCCCCCCC(=O)OC(CC(=O)O)C[N+](C)(C)C` (stereo not given): the “activity change” value was 1.28%.

As for `C[N+](C)(C)CCOP(=O)(O)OP(=O)([O-])OC[C@H]1O[C@@H](n2ccc(N)nc2=O)[C@H](O)[C@@H]1O`, the “activity change” value is -0.504%.

Consider `Ic1ccc(N2CCN(Cc3c[nH]c4ncccc34)CC2)cc1`, for which the “activity change” value was 1.16%.

On to `O=Nc1ccc2oc(=O)ccc2c1`, for which the “activity change” value was -1.25%.

Regarding `O=C1NC(=O)/C(=C/c2ccc(-c3ccc(F)cc3O)o2)S1`, the “activity change” value was 0.348%.

Turning to `Oc1cc2c(cc1O)CN(C(=S)NCCc1ccc(Cl)cc1)CCC2`, the “activity change” value is 2.67%.

Consider `CC(C)NC[C@@H](O)c1ccc(O)c(O)c1`, for which the “activity change” value was 0.517%.

With `CC(C)NC[C@H](O)COc1cccc2[nH]ccc12`, the “activity change” value was -0.336%.

On to `N#C/C(=C\c1ccc(O)c(O)c1)C(=O)NCCCc1ccccc1`, for which the “activity change” value is 2.38%.

With `CCCC1(C)C(C#N)(C#N)C1(C#N)C#N`, the “activity change” value was 0.546%.

For `Cc1nc2sccn2c(=O)c1CCN1CCC(=C(c2ccccc2)c2ccc(F)cc2)CC1`, the “activity change” value is 0.906%.

With `C[C@@H](CN1CCC(Cc2ccccc2)CC1)[C@@H](O)c1ccc(O)cc1`, the “activity change” value is 0.254%.

Regarding `NC(=O)C(=O)O`, the “activity change” value was -0.112%.
